According to the supplement of paper PMC8728848:
The sample as a whole holds a higher share of the strongest signals than the screen did.

Key:
Assay in all cases: glycan array binding signal (z-score within array); higher = stronger binding
Settings in all cases: glycan notation: IUPAC condensed, linker removed
Fuc(a1-2)Gal(b1-3)GalNAc = biological target: Fuc(a1-2)Gal(b1-3)GalNAc
How it was run: (§1)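 Negative Z-scores can be read as non-binding. The Z-score is calculated within each array and then averaged across arrays of one protein sequence at different concentrations or buffers and across linkers. Arrays, 3228 in all, were curated from the Consortium for Functional Glycomics database and kept only where the protein sequence was available.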

Fuc(a1-2)Gal(b1-4)Glc = biological target: Fuc(a1-2)Gal(b1-4)Glc
How it was run: as §1

[1] = biological target: Fuc(a1-2)[Gal(a1-3)]Gal(b1-3)GlcNAc
How it was run: as §1

[2] = biological target: Fuc(a1-2)[Gal(a1-4)]Gal(b1-4)GlcNAc
How it was run: as §1

[3] = biological target: Fuc(a1-3)[Gal(b1-4)]GlcNAc(b1-4)Gal(b1-4)[Fuc(a1-3)]GlcNAc(b1-4)Gal(b1-4)[Fuc(a1-3)]GlcNAc
How it was run: as §1

[4] = biological target: Fuc(a1-3)[Gal3S(b1-4)]Glc6S
How it was run: as §1

Gal(a1-4)Gal(b1-4)Glc = biological target: Gal(a1-4)Gal(b1-4)Glc
How it was run: as §1

Gal(b1-2)Gal = biological target: Gal(b1-2)Gal
How it was run: as §1

[5] = biological target: Gal(b1-3)GlcNAc(b1-3)Gal(b1-4)Glc
How it was run: as §1

[6] = biological target: Gal(b1-3)[Fuc(a1-4)]GlcNAc(b1-3)Gal(b1-4)[Fuc(a1-3)]GlcNAc
How it was run: as §1

GalNAc(b1-3)Gal = biological target: GalNAc(b1-3)Gal
How it was run: as §1

[7] = biological target: GlcNAc(b1-2)Man(a1-3)[GlcNAc(b1-2)Man(a1-6)]Man(b1-4)GlcNAc(b1-4)GlcNAc
How it was run: as §1

GlcNAc(b1-3)Man = biological target: GlcNAc(b1-3)Man
How it was run: as §1

GlcNAc(b1-6)GalNAc = biological target: GlcNAc(b1-6)GalNAc
How it was run: as §1

Kdn(a2-3)Gal(b1-4)GlcNAc = biological target: Kdn(a2-3)Gal(b1-4)GlcNAc
How it was run: as §1

[8] = biological target: Man(a1-2)Man(a1-3)[Man(a1-2)Man(a1-6)]Man
How it was run: as §1

[9] = biological target: Neu5Ac(a2-3)Gal(b1-3)GalNAc(b1-3)Gal(a1-4)Gal(b1-4)Glc
How it was run: as §1

[10] = biological target: Neu5Ac(a2-3)Gal(b1-3)GalNAc6S
How it was run: as §1

[11] = biological target: Neu5Ac(a2-3)Gal(b1-4)GlcNAc(b1-6)[Neu5Ac(a2-3)Gal(b1-3)]GalNAc
How it was run: as §1

[12] = biological target: Neu5Ac(a2-6)Gal(b1-4)GlcNAc(b1-2)Man(a1-3)[GlcNAc(b1-2)Man(a1-6)]Man(b1-4)GlcNAc(b1-4)GlcNAc
How it was run: as §1

[13] = biological target: Neu5Ac(a2-6)Gal(b1-4)GlcNAc(b1-2)Man(a1-6)[GlcNAc(b1-2)Man(a1-3)]Man(b1-4)GlcNAc(b1-4)GlcNAc
How it was run: as §1

[14] = biological target: Neu5Ac(a2-6)GalNAc(b1-4)GlcNAc
How it was run: as §1

[15] = biological target: Fuc(a1-2)Gal6S(b1-4)Glc6S
How it was run: as §1

[16] = biological target: Fuc(a1-3)[Gal3S(b1-4)]Glc
How it was run: as §1

[17] = biological target: Fuc(a1-3)[Gal3S(b1-4)]GlcNAc6S
How it was run: as §1

Gal(b1-3)Gal = biological target: Gal(b1-3)Gal
How it was run: as §1

Gal(b1-3)GalNAc = biological target: Gal(b1-3)GalNAc
How it was run: as §1

[18] = biological target: Gal(b1-3)GalNAc(b1-3)Gal(b1-4)Glc
How it was run: as §1

Gal3S(b1-4)Glc6S = biological target: Gal3S(b1-4)Glc6S
How it was run: as §1

Gal3S(b1-4)GlcNAc6S = biological target: Gal3S(b1-4)GlcNAc6S
How it was run: as §1

Gal3S6S(b1-4)GlcNAc6S = biological target: Gal3S6S(b1-4)GlcNAc6S
How it was run: as §1

Gal4S6S(b1-4)GlcNAc = biological target: Gal4S6S(b1-4)GlcNAc
How it was run: as §1

Gal6S(b1-4)Glc6S = biological target: Gal6S(b1-4)Glc6S
How it was run: as §1

Glc(a1-4)Glc = biological target: Glc(a1-4)Glc
How it was run: as §1

Glc(a1-6)Glc(a1-6)Glc = biological target: Glc(a1-6)Glc(a1-6)Glc
How it was run: as §1

[19] = biological target: GlcNAc(a1-6)Gal(b1-4)GlcNAc
How it was run: as §1

[20] = biological target: Neu5Ac(a2-3)Gal(b1-3)[Neu5Ac(a2-3)Gal(b1-4)]GlcNAc
How it was run: as §1

[21] = biological target: Neu5Ac(a2-3)Gal(b1-3)[Neu5Ac(a2-6)]GalNAc
How it was run: as §1

[22] = biological target: Neu5Ac(a2-3)[GalNAc(b1-4)]Gal(b1-4)GlcNAc
How it was run: as §1

[23] = biological target: Neu5Ac(a2-6)Gal(b1-4)GlcNAc(b1-3)Gal(b1-4)[Fuc(a1-3)]GlcNAc(b1-3)Gal(b1-4)[Fuc(a1-3)]GlcNAc
How it was run: as §1

[24] = biological target: Neu5Ac(a2-8)Neu5Ac(a2-3)[GalNAc(b1-4)]Gal(b1-4)Glc
How it was run: as §1

B1: LSECtin (Homo sapiens), Q6UXB4 (protein)
chain: MEQESALRELRERVTQGLAEAGRGREDVRTELFRALEAVRLQNNSCEPCPTSWLSFEGSCYFFSVPKTTWAAAQDHCADASAHLVIVGGLDEQGFLTRNTRGRGYWLGLRAVRHLGKVQGYQWVDGVSLSFSHWNQGEPNDAWGRENCVMMLHTGLWNDAPCDSEKDGWICEKKAQLLTPPSALEPRPLQHVVSWGLLTSLAPGADCQRVFSSSSTAAESQKHLAQHSPVQPSAWALGPPCRPHPNSTHADPT
glycan array binding signal (z-score) (Fuc(a1-2)Gal(b1-3)GalNAc): -0.303 | glycan array binding signal (z-score) (Fuc(a1-2)Gal(b1-4)Glc): 3.15 | glycan array binding signal (z-score) [1]: -0.278 | glycan array binding signal (z-score) [2]: 2.9 | glycan array binding signal (z-score) [3]: -0.279 | glycan array binding signal (z-score) [4]: 0.092 | glycan array binding signal (z-score) (Gal(a1-4)Gal(b1-4)Glc): -0.309 | glycan array binding signal (z-score) (Gal(b1-2)Gal): -0.302 | glycan array binding signal (z-score) [5]: -0.295 | glycan array binding signal (z-score) [6]: -0.241 | glycan array binding signal (z-score) (GalNAc(b1-3)Gal): -0.287 | glycan array binding signal (z-score) [7]: 5.09 | glycan array binding signal (z-score) (GlcNAc(b1-3)Man): 0.057 | glycan array binding signal (z-score) (GlcNAc(b1-6)GalNAc): -0.174 | glycan array binding signal (z-score) (Kdn(a2-3)Gal(b1-4)GlcNAc): -0.308 | glycan array binding signal (z-score) [8]: 0.406 | glycan array binding signal (z-score) [9]: -0.275 | glycan array binding signal (z-score) [10]: -0.307 | glycan array binding signal (z-score) [11]: -0.297 | glycan array binding signal (z-score) [12]: 5.63 | glycan array binding signal (z-score) [13]: 5.21 | glycan array binding signal (z-score) [14]: -0.301

B2: NKp30 (Homo sapiens), O14931 (protein)
chain: LWVSQPPEIRTLEGSSAFLPCSFNASQGRLAIGSVTWFRDEVVPGKEVRNGTPEFRGRLAPLASSRFLHDHQAELHIRDVRGHDASIYVCRVEVLGLGVGTGNGTRLVVEKEHPQLG
glycan array binding signal (z-score) (Fuc(a1-2)Gal(b1-3)GalNAc): -0.862 | glycan array binding signal (z-score) [15]: 2.23 | glycan array binding signal (z-score) [16]: 0.441 | glycan array binding signal (z-score) [4]: 0.61 | glycan array binding signal (z-score) [17]: 0.561 | glycan array binding signal (z-score) (Gal(b1-3)Gal): -0.378 | glycan array binding signal (z-score) (Gal(b1-3)GalNAc): -0.24 | glycan array binding signal (z-score) [18]: -0.43 | glycan array binding signal (z-score) (Gal3S(b1-4)Glc6S): 2.3 | glycan array binding signal (z-score) (Gal3S(b1-4)GlcNAc6S): 2.56 | glycan array binding signal (z-score) (Gal3S6S(b1-4)GlcNAc6S): 2.38 | glycan array binding signal (z-score) (Gal4S6S(b1-4)GlcNAc): 2.56 | glycan array binding signal (z-score) (Gal6S(b1-4)Glc6S): 2.44 | glycan array binding signal (z-score) (Glc(a1-4)Glc): -0.398 | glycan array binding signal (z-score) (Glc(a1-6)Glc(a1-6)Glc): -0.195 | glycan array binding signal (z-score) [19]: -0.667 | glycan array binding signal (z-score) [20]: 0.776 | glycan array binding signal (z-score) [21]: -0.06 | glycan array binding signal (z-score) [22]: -0.354 | glycan array binding signal (z-score) [23]: -0.472 | glycan array binding signal (z-score) [24]: -0.18
